Hit rate of the full screen: of about 13,000 compounds, about 3,200 (25%) showed an effect of 50% or more. The list shows a part of the results.
tested on: P. falciparum stage V gametocytes; design: BacTiter-Glo ATP luminescence viability of purified stage V gametocytes in 384-well plates, per cent inhibition versus DMSO; conditions: 48 h, 5 µM; inhibitor

SMILES	% Inhibition
Cc1cccc2[nH]c(-c3ccc(-c4cccc(CN5CCC(C(N)=O)CC5)c4)cc3)nc12 [TCMDC-132694]	-8.961%
Oc1ccccc1CN1CCN(C(c2ccccc2)c2ccccc2)CC1 [TCMDC-124458]	18.52%
CN1CCc2ccc(NC(=O)Nc3cccc([N+](=O)[O-])c3)cc2C1 [TCMDC-139120]	-5.165%
O=C(Nc1cccc(CN2CCCN(Cc3ccc(O)cc3)CC2)c1)c1cccc(Cl)c1 [TCMDC-141817]	-7.519%
CC(CN1CCN(C)CC1)C(=O)Nc1cccc(-c2cccc(-c3nc4ccc(F)cc4[nH]3)c2)c1 (stereo not drawn) [TCMDC-137145]	48.07%
COCCNCc1cccc(-c2cccc(CNC3CCN(Cc4ccccc4)CC3)c2)c1 [TCMDC-140481]	99.88%
S=c1nc(-c2ccccc2)n2ccsc2n1 [TCMDC-123905]	9.815%
O=C(Nc1cccc(CN2CCCN(Cc3ccsc3)CC2)c1)c1ccc(-c2ccccc2)cc1 [TCMDC-141840]	82.52%
CCOc1ccc(-c2nonc2NC(=O)CC(C)C)cc1OCC [TCMDC-125196]	42.86%
O=C(Nc1cccc(CN2CCCN(Cc3cccnc3)CC2)c1)c1cc2ccccc2s1 [TCMDC-141868]	50.41%
CNC(=O)c1ccc2[nH]cc(C3CCN(CC4CCN(C(=O)/C=C/c5ccc(Cl)c(Cl)c5)CC4)CC3)c2c1 [TCMDC-139980]	-32.3%
Fc1cccc(COc2ccc(-n3ccc4c(NCCCn5ccnc5)ncnc43)cc2Cl)n1 [TCMDC-135092]	-5.729%
Fc1ccc2nc(-c3ccc(-c4ccc(CN5CCN(CCN6CCOCC6)CC5)cc4)s3)[nH]c2c1 [TCMDC-133935]	8.438%
O=C(NCCCCCN1CCC(c2c[nH]c3ccccc23)CC1)c1ccc(-c2cccnc2)cc1 [TCMDC-139183]	113.1%
CCCCc1cc(NCc2ccncc2)nc(Nc2ccccc2)n1 [TCMDC-133995]	8.477%
Cc1sc(N2CCCCC2)nc1C(=O)Nc1ccc(F)cc1C(F)(F)F [TCMDC-134301]	-22.08%
CCC[C@@H]([C@@H](CC1CCCCC1)C(=O)N[C@H](C(=O)Nc1nccs1)C(C)(C)SCCNC(=O)OCc1ccccn1)N(O)C=O [TCMDC-137794]	19.2%
C=C1C(C(=O)OCC)=CN(CC)c2cc(O[C@H]3CCN(C(=O)OC(C)(C)C)C3)ccc21 [TCMDC-135646]	47.67%
O=C(NCc1cccc(F)c1)Nc1ccc(-c2cccc(-c3nc4ccccc4[nH]3)c2)cc1 [TCMDC-133297]	6.044%
CCN(CC)CCN(Cc1ccc(-c2ccc(Cl)cc2)cc1)C(=O)Cn1c(CCc2cccc(F)c2F)nc(=O)c2ccccc21 [TCMDC-141054]	39.4%
Cc1ccc(-c2nc(NC(=O)Nc3ccc(C(F)(F)F)cc3)sc2C)cc1Cl [TCMDC-125584]	10.27%
O=C(C=Cc1ccc(Cl)c(Cl)c1)NCCCCCN1CCCC(CCCNS(=O)(=O)c2ccc(Br)cc2)C1 (stereo not drawn) [TCMDC-139592]	37.84%
CC(=NN=C(N)N)c1ccc2c(c1)Cc1ccccc1-2 [TCMDC-137666]	27.22%

SMILES	% Inhibition
Cn1cnc(CCNC(=O)c2ccc(-c3cccc(-c4nc5ccccc5[nH]4)c3)cc2)c1 [TCMDC-132495]	-19.92%
CCc1cc(COc2ccc(CNCCC(C)C)cc2I)c(OCc2ccccc2)c(COc2ccc(CNCCC(C)C)cc2I)c1 [TCMDC-137255]	104.7%
COc1ccc2c(c1)S(=O)(=O)N=C(N1CCCC1c1ccc(Cl)c(Cl)c1)N2C (stereo not drawn) [TCMDC-134209]	3.235%
CC(C)(C)NCCN(Cc1ccc(-c2ccc(C(F)(F)F)cc2)cc1)C(=O)Cn1c(SCc2ccc(F)cc2)nc(=O)c2c1CCC2 [TCMDC-140978]	110.1%
CCOc1ccc(C(=O)Nc2cc(Br)c3c(c2)CNCC3)cc1C(F)(F)F [TCMDC-139732]	37.39%
Oc1ccc2ccccc2c1C=NNc1nc(Nc2ccccc2)nc(Nc2ccccc2)n1 [TCMDC-125790]	78.83%
CCN(CC)C(=NC(=N)NCCCCCCNC(=N)N=C(Nc1ccc(Cl)cc1)N(CC)CC)Nc1ccc(Cl)cc1 [TCMDC-131807]	113%
Cc1[nH]c(C)c(-c2ccc(Oc3ccc(O)cc3)cc2)c(=O)c1Cl [TCMDC-136135]	-17.77%
CN(Cc1cccc(O)c1)C1CCCN(c2cc(NC(=O)c3ccc(F)cc3)ccn2)C1 (centres unmarked) [TCMDC-134960]	-31.52%
O=c1[nH]nc(-c2ccc(N3CCCC3)c([N+](=O)[O-])c2)c2ccccc12 [TCMDC-123666]	91.56%
Cc1cnc(C(=O)Nc2ccc3c(c2)CCCN(Cc2c[nH]c4cnccc24)C3)cn1 [TCMDC-134846]	9.147%
N#CN1CC[C@@H](NS(=O)(=O)Cc2ccc(Cl)c(Cl)c2)C1 [TCMDC-133787]	27.55%
O=C(Nc1ccc2c(ccn2C2CCCN(Cc3cc(F)cc(F)c3F)CC2)c1)c1ccco1 (centres unmarked) [TCMDC-135087]	26.42%
Cc1ccc(O)c(Nc2c3c(c(C#N)c4nc5ccccc5n24)CCC3)c1 [TCMDC-124227]	16.2%
COc1cccc(NC(=O)N2CCOC(CCN3CCC4(CCc5ccccc54)CC3)(c3ccc(Cl)c(Cl)c3)C2)c1 (centres unmarked) [TCMDC-135330]	-52.33%
COc1ccc(CCNCc2ccc3nc(N)cc(C)c3c2)cc1 [TCMDC-138093]	96.45%
Cc1cccc2[nH]c(-c3ccc(-c4ccc(CNCc5ccccc5)cc4)cc3)nc12 [TCMDC-132701]	-18.64%
CCc1ccc(C(=O)Nc2cccc(CN3CCCN(Cc4ccc(O)cc4)CC3)c2)cc1 [TCMDC-141884]	21.35%
CCCCCN=C(N)c1ccc(OCCCCCOc2ccc(C(N)=NCCCCC)cc2)cc1 [TCMDC-137620]	63.24%
COC(=O)c1ccc(CC(C)NCC(O)c2cccc(C(F)(F)F)c2)cc1C (centres unmarked) [TCMDC-131470]	8.047%
Cc1ccc(Cn2nc(N3CCNCC3)ccc2=O)cc1NC(=O)Nc1ccc(-c2ccccc2)cc1 [TCMDC-132580]	107.8%
CC(Cc1ccc(NC(=O)c2ccc(CNCc3ccccc3)cc2)cc1)N(CCc1cccc(Cl)c1)C(=O)OC(C)(C)C (centres unmarked) [TCMDC-139859]	-24.54%
CCCCN1CCCC[C@H]1[C@@H](O)c1ccnc2ccc(OCC)cc12 [TCMDC-132037]	-41.99%

SMILES	% Inhibition
COc1cc2nc(NCCc3ccccc3)nc(NCc3cnn(C)c3C)c2cc1OC [TCMDC-135459]	100.1%
O=C(Nc1ccc(Cn2ncc(N3CCCNCC3)c(Cl)c2=O)cc1)Nc1cc(F)cc(C(F)(F)F)c1 [TCMDC-133317]	-20.94%
CCOc1cc(Br)c(C(C)NC(=O)c2ccccc2)cc1OCC (stereo not drawn) [TCMDC-123743]	65.54%
Clc1cc(Cl)c2cc(CNCCCNc3ccc4ccccc4n3)[nH]c2c1 [TCMDC-140495]	95.02%
O=C(Nc1ccc(OC2CCN(Cc3ccc(F)cc3)C2)c(Cl)c1)c1ccccc1 (stereo not drawn) [TCMDC-133762]	42.11%
COC(=O)c1ccc(CC(C)NCC(O)c2cc(Cl)c(N)c(Cl)c2)cc1 (stereo not drawn) [TCMDC-131421]	9.503%
Clc1ncnc2scc(-c3ccc(Br)cc3)c12 [TCMDC-125318]	-35.26%
C=Cc1sc(CNCCCNc2cc(=O)c3ccccc3[nH]2)c(C)c1Br [TCMDC-141064]	-9.308%
Cc1cc(N[C@@H](CC(C)C)C(=O)Nc2ccccc2)nc(NCC2CCCCC2)n1 [TCMDC-134921]	-51.59%
CNC(=O)NC1CCN(Cc2c(-c3cccs3)nc3ccccc3c2C(=O)N[C@@H](C)C2CCCCC2)CC1 [TCMDC-141689]	58%
CCNC(=O)c1ccc2c(c1)c(C)c(C)n2Cc1ccc(F)cc1 [TCMDC-124754]	32.09%
O=C(c1ccc(F)c(F)c1)N1CCOC(CCN2CCC(c3ccccc3)CC2)(c2ccc(Cl)c(Cl)c2)C1 (centres unmarked) [TCMDC-135337]	-91.33%
CN(C)c1ccc(NC(=O)Nc2ccnc3ccc(Br)cc23)cc1 [TCMDC-139326]	-66.68%
Cc1ccc(NC(=O)c2nc(N3CCN(c4ccncc4)CC3)ccc2Cl)cc1F [TCMDC-135103]	90.08%
COc1ccc(NC(=O)N2CCN(CCCCCNC(=O)/C=C/c3ccc(C(F)(F)F)cc3)CC2)cc1Cl [TCMDC-136097]	-39.25%
NC(N)=NN=CC(=O)Nc1ccc(Cl)c(C(F)(F)F)c1 [TCMDC-137561]	9.011%
Cc1cccc(CC(N)=NCCCCCCN=C(N)Cc2cccc(C)c2)c1 [TCMDC-138135]	-14.49%
CCCCCCc1cc(O)c2c3c(c(=O)oc2c1)CCN(C)C3 [TCMDC-124193]	9.848%
Cc1nc(Nc2ccc(C)c(Cl)c2)c2c(C)noc2n1 [TCMDC-125162]	15.95%
COc1cncc(/C=C/c2cncc(C(=O)NCCc3ccc(Cl)cc3Cl)c2)c1 [TCMDC-134508]	-1.142%
CC1CN(c2ccc(NC(=O)c3ccc(F)cc3)cc2)CCN1Cc1cccc(F)c1 (stereo not drawn) [TCMDC-135016]	10.14%
O=C(Nc1ccc(-c2csc3nccn23)cc1)c1ccc(Cl)cc1 [TCMDC-137159]	11.24%
